# Only some compounds are listed: those with a hit (about 9.2% of all), similar ones and a draw of the others.
# Rab9 promoter act – activates the Rab9 promoter; Huh7 Rab9 promoter-luciferase reporter, luminescence, 24 h; Potency, µM (top dose mostly 9.22 µM), without a hit: at the highest dose activation, negative = inhibition, actives largely listed as activators; hit rate 2.8% among 320,000; note: % of control where 0% means no effect; nearly all actives have a fitted effect of over 60% in size
#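 Stable Rab9-luc Huh7, 1500 cells/well, 2 h settle; cmpd in DMSO, 24 h, 37 °C/5% CO2; luciferase reagent 10 min RT; luminescence.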
# ELG1 repair inh – inhibitors of ELG1-dependent DNA repair in HEK293T cells; HEK293T ELG1-luciferase reporter, luminescence, 16 h; DNA damage induced by 5-fluorouridine; Potency, µM (titrated, usually from 46.1 µM), for the others: top-dose activity change, negative = inhibition, usual class: inhibitors; hit rate 2.3% among 330,000; AID 504467; note: % is set by controls: 0 for no effect and ±100 for the full control effect; nearly all actives have a fitted effect of over 55% in size
#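 5-Fluorouridine DNA damage + compound/DMSO, 2,000 cells/well, 16 h, 37 °C/5% CO2. ONE-Glo, 30 min RT, luminescence. Readout = decrease in reporter signal.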
# ELG1 genotox – genotoxicity induction in ELG1-luciferase HEK293T cells; hit rate 1.3% among 330,000; Potency, µM (series often up to 46 µM), for the others: top-dose activity change, positive = activation, most hits filed as activators; AID 504466; HEK293T ELG1-luciferase reporter, luminescence, 16 h; note: % of control where 0% means no effect; nearly all actives have a fitted effect of over 60% in size
#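 Step 1: seed 2,000 HEK293T ELG1-luciferase cells per well. Step 2: add compound or DMSO, incubate 16 hr at 37 °C. Step 3: ONE-Glo, 30 min at room temperature, read luminescence.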
# SMN2 splice up – enhancers of SMN2 splice variant expression; AID 1458; Potency, µM (highest dose often 46.1 µM), for the others: at the top dose activity change, positive = activation, usual class: activators; hit rate 2.8% among 210,000; HEK293 SMN2-luciferase splicing reporter, luminescence, 30-36 h; note: % of control where 0% means no effect; nearly all actives have a fitted effect of over 55% in size
#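 qHTS luciferase splicing reporter: luminescence rises when SMN2 exon 7 is included in transfected HEK293 cells. Compound exposure lasted 30-36 h at 37C, with 4.5 mM final sodium butyrate as control, followed by a ONE-Glo read.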
# FLuc counter – inhibits or activates purified firefly luciferase, miR-21 counter-screen | purified FLuc, Km substrates, luminescence inhibition | Potency, µM (highest dose often 57.5 µM), inactives show top-dose activity change, negative = inhibition, usual class: inhibitors | hit rate 6.9% among 360,000;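 note: plate controls were vehicle for no effect and reference inhibitor for full effect; nearly all actives have a fitted effect of over 55% in size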
# Target sequence (P08659 whole entry, looked up): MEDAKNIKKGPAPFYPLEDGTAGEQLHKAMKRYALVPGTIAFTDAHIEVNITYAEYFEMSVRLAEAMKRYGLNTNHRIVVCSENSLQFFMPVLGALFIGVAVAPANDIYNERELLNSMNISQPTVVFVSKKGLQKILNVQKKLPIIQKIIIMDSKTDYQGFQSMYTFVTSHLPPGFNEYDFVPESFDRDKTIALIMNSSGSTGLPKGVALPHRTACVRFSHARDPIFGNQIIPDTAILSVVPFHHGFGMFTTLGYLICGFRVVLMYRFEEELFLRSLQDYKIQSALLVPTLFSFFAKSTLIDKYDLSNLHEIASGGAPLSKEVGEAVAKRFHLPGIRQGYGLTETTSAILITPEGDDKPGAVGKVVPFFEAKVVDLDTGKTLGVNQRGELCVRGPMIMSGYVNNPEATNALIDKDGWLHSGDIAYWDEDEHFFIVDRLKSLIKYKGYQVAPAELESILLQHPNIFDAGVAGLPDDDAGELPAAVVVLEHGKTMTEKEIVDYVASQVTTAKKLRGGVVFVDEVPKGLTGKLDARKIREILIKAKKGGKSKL
#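 Purified P. pyralis luciferase, 10 nM final, with Km-level 10 uM D-luciferin and 10 uM ATP in 50 mM Tris acetate pH 7.5, 10 mM Mg acetate, 0.01% Tween-20, 0.05% BSA; 6-point qHTS titration about 60 µM downward; luminescence read.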
# NPC1 prom act – activates the NPC1 promoter; Huh7 NPC1 promoter luciferase reporter, 24 h; Potency, µM (doses to about 9.22 µM), for inactives: at the top dose activation, hits mostly activators; hit rate 2.4% among 320,000; AID 485313; note: % of control where 0% means no effect; nearly all actives have a fitted effect of over 60% in size
#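 Stable NPC1-promoter luciferase Huh7 line; cpd (DMSO) 24 h, 37 °C, 5% CO2; Amplite luciferase reagent 10 min RT; luminescence readout. qHTS format.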
# * = called active by the depositor; ? = inconclusive; nt = no result given. Calls come from the whole dose curve; as a rule, active = well fitted curve in the direction sought with a large enough effect; inconclusive = small, poorly fitted or top-dose-only effect, or another doubt; inactive = no such curve, though single readings can be large; an effect the other way counts as inactive or inconclusive. Potency is the fitted concentration of half-maximal effect.
SMILES,Rab9 promoter act,ELG1 repair inh,ELG1 genotox,SMN2 splice up,FLuc counter,NPC1 prom act
COc1ccc(/C=C2\N=C(c3ccccc3)N(c3ccc(C(=O)O)cc3)C2=O)cc1OC,12.2%,?,14.5%,nt,5.36µM*,12.9%
CCCCSc1nnc(-c2ccc(C)cc2)n1C,3.55µM*,?,3.1%,?,?,3.98µM*
COc1ccc(NC(=O)/C(C#N)=C/c2ccc(Br)o2)cc1,18.3%,?,2.4%,?,-10.9%,9.5%
CC(CNc1nc2ccc(Cl)cc2n2cnnc12)c1ccccc1 (centres undefined),-5.4%,?,-0.9%,nt,-16.4%,0.6%
COc1cccc(NC(=O)Nc2ccccc2C(N)=O)c1,-5.5%,17.6%,0.1%,21.6%,21.3µM*,-2.1%
CC(C)NC(=O)N(C)C[C@H]1Oc2c(NC(=O)Nc3ccc4c(c3)OCO4)cccc2C(=O)N([C@H](C)CO)C[C@@H]1C,nt,?,-3.1%,nt,nt,nt
O=C(CC(=O)c1ccccc1)Nc1ccccn1,1.78µM*,?,14.6µM*,nt,10.7µM*,2.51µM*
COc1ccc(Br)cc1C(=O)Nc1nc2ccc(F)cc2s1,nt,nt,nt,-54.2%,?,nt
COc1cccc(/C=C(\C#N)c2nc3ccccc3[nH]2)c1OCC(=O)O,-0.9%,17.6%,5.0%,nt,-26.1%,-1.2%
CCc1c(C)nc2cc(-c3ccc(OC)c(OC)c3)nn2c1N1CCCC1,-12.6%,13µM*,-18.2%,nt,?,-1.2%
CCCNC(=O)COC(=O)c1ccccc1OCC(=O)Nc1ccc(Br)cc1,-3.6%,14.4%,7.4%,-3.5%,-2.1%,-4.4%
CCC1Oc2ccc(C)cc2N(CC(=O)NCCc2ccccc2)C1=O (centres undefined),nt,nt,nt,nt,-2.0%,nt
O=C(N/N=C/c1cccnc1)c1ccc(O)cc1,2.8%,28.0%,2.5%,nt,?,12.4%
Oc1ccc(/C=C/c2ccc3ccccc3n2)cc1,?,?,0.259µM*,2.82µM*,0.135µM*,?
O=C(CSc1cn(CC(=O)N2CCCCCC2)c2ccccc12)Nc1ccccc1F,nt,nt,nt,nt,-16.4%,nt
CN1C(=O)C2(C(C#N)=C(N)N(c3cc(Cl)cc(Cl)c3)C3=C2C(=O)CCC3)c2ccccc21 (centres undefined),-4.3%,10.3µM*,-25.9%,6.4%,-0.4%,-1.6%
CCC(C)(NC=O)C(=O)Nc1c(C)cccc1C (centres undefined),6.7%,2.3%,-0.2%,nt,-0.8%,3.1%
Cc1ccc(C)c(-c2csc(NC(=O)C3=COCCO3)n2)c1,0.5%,?,?,nt,?,-1.6%
CC(=O)c1cc(-c2ccccc2)n(CCC(=O)Nc2nc3c(C)cccc3s2)c1C,nt,nt,nt,nt,-0.3%,nt
Fc1ccc(Nc2nc(-c3cccnc3)nc3ccccc23)cc1,nt,nt,nt,-26.0%,nt,nt
Cc1cccc(C)c1N=Cc1c(C(F)(F)F)[nH][nH]c1=O,1.0%,7.2%,-6.4%,0.6%,-2.6%,-2.8%
CC(=O)CC(=O)Nc1ccccc1,nt,nt,nt,4.2%,nt,nt
COc1ccc(C(=O)CSc2nnc(-c3ccco3)n2C)cc1,-1.7%,3.3%,3.5%,-12.6%,-14.6%,0.7%
CN(C)/C=C/C(=O)/C=C/c1ccc(Cl)cc1Cl,1µM*,?,?,20µM*,12µM*,2.24µM*
Cc1cc(C(=O)NC2=NCCS2)cs1,1.58µM*,?,16.4µM*,11.2µM*,8.49µM*,2.51µM*
SMILES,Rab9 promoter act,ELG1 repair inh,ELG1 genotox,SMN2 splice up,FLuc counter,NPC1 prom act
CNc1ccc(Br)cc(C(=O)/C=C/c2ccc(Cl)cc2Cl)c1=O,-31.7%,?,-9.5%,nt,?,-9.9%
CCn1c2ccccc2c2cc(NC(=O)c3cccc(OC)c3)ccc21,?,-9.3%,6.0%,?,16.9µM*,?
O=C(CN1CCN(c2ccccn2)CC1)Nc1ccc2ccccc2c1,20.6%,?,?,-22.2%,16.9µM*,10.5%
Oc1ccc(/C=C/c2nc(-c3ccccc3O)n(-c3ccccc3)n2)cc1,5.2%,-7.4%,0.1%,-16.2%,16.9µM*,-3.9%
CCc1cc(/C(Cc2csc(C)n2)=N/O)c(O)cc1O,-16.0%,?,-0.1%,-63.5%,-0.1%,-0.6%
COc1ccc(-c2cc(C(=O)N3CCCCCC3)c3ccccc3n2)c(OC)c1,-2.2%,?,-15.6%,nt,-10.6%,-5.7%
CCCCn1c(=O)n(C)c(=O)c2c(C(F)(F)F)cc(-c3ccncc3)nc21,-5.4%,14.6µM*,-6.0%,21.2%,-1.3%,-0.7%
O=C1CNC(=S)N1c1nc(-c2ccccc2)cs1,2.82µM*,?,?,11.2µM*,2.69µM*,2.82µM*
CN(C)c1ccc(NC(=O)c2cn(-c3ccccc3)nc2-c2cccs2)cc1,5.5%,-18.7%,10.7%,23.3%,6.75µM*,13.2%
C(=N\Nc1nc2ccccc2[nH]1)/c1ccccn1,?,?,-24.1%,nt,0.338µM*,?
CN(C)c1ccc(NC(=O)c2ccc3nsnc3c2)cc1,3.16µM*,?,2.59µM*,22.4µM*,5.36µM*,?
CCOC(=O)c1csc(NC(=O)C2CCCCC2)n1,27.1%,?,?,?,?,23.2%
CCOC(=O)c1cccc(C(=O)Nc2nc3ccc(OC)cc3s2)n1,1.58µM*,?,-5.6%,11.2µM*,0.477µM*,2.24µM*
COc1cc(NC(=O)Nc2cccc(Cl)c2)c(C(=O)O)cc1OC,-2.7%,?,6.1%,nt,26.9µM*,-7.2%
CCOCCn1c(=NC(=O)CSCC(=O)Nc2cc(C)on2)sc2cc(OC)ccc21,5.5%,14.6µM*,-0.3%,nt,-0.4%,-1.9%
CCCCOc1ccccc1C(=O)Nc1onc2c1CCCC2,nt,nt,nt,-17.5%,-15.3%,nt
Cc1cccc(/C=N/NC(=O)c2cccc(NC(=O)c3ccccc3)c2)n1,7.8%,-1.8%,0.2%,nt,10.7µM*,1.2%
Cn1cc(C(=O)c2ccc(Cl)cc2Cl)cc1C(=O)N/N=C(\N)COc1ccc(Cl)cc1,-2.6%,18.3µM*,-12.9%,nt,2.6%,-7.1%
CCOC(=O)N1CCN(C(=O)CSc2nnc(-c3cc(OC)cc(OC)c3)o2)CC1,-0.3%,?,-20.5%,?,1.7%,0.2%
O=C(COC(=O)c1ccccc1Br)NCCc1ccc(F)cc1,2.1%,?,0.9%,2.0%,-13.2%,-2.6%
O=C(c1ccco1)N1CCC2(CCCN(Cc3ccccc3)C2)CC1,nt,nt,nt,2.0%,nt,nt
